Reference: PubChem BioAssay (NCATS)
Results filed as inconclusive are left out. Where a call stands in place of a potency, no number is given. The source made the active and inactive calls. The call rests on the fitted dose curve; in most records, active means well fitted inhibition curve with a large enough effect; inconclusive means small, poorly fitted or top-dose-only effect; inactive means no such curve, though single readings can be large or run the other way.

Assay: qHTS assay to identify inhibitors of the type 1 interferon - major histocompatibility complex class I in skeletal muscle: Counter screen cell viability and HiBit confirmation (AID 1347412); further: nearly all actives have a fitted effect of over 60% in size
Conditions: iHSKM muscle cells + IFN-b, HiBiT or CellTiter-Glo, 24 h; Potency: HiBiT unless noted; Viability, at 45.9 µM (top of the series)
Text: Assay Submitter (PI): Travis B. Kinder Ph.D. & James Inglese Ph.D. Assay Development and Screening Technology Laboratory (ADST) National Center for Advancing Translational Sciences (NCATS), Rockville, MD National Institute of Health (NIH), Bethesda, Maryland Idiopathic inflammatory myopathies, collectively referred to as myositis, are a group of rare autoimmune diseases characterized by skeletal muscle inflammation, weakness, and usually accompanied by systemic pathologies of the skin, lungs, or vasculature. Current immunosuppressive therapies and glucocorticoids are often not curative and are accompanied by harsh side effects, especially in children with juvenile myositis. We initiated a drug repurposing and development program to identify more targeted, less toxic therapeutics to treat myositis. Although its cause is not known, muscle from a subset of patients have an abundance of the inflammatory type 1 interferon (IFN) and a down-stream product major histocompatibility complex class I (MHC class I), which are both thought to contribute to damage and weakness. We conducted quantitative high throughput screening on 6,576 compounds (4,679 unique) through a series of cell-based assays to identify those that inhibit the IFN-stimulated expression of MHC class I in muscle precursor cells (myoblasts). The compound identification and evaluation strategy utilized a primary screen with reporter-tagged MHC class I in genome-engineered myoblasts, ATP content counter screen for viability, HLA-ABC immunofluorescence secondary screen, and HLA-B RT-qPCR tertiary screen. The primary screen utilized CRISPR/Cas9 genome-engineering of immortalized human myoblasts, C25cl48, where a pro-luminescent reporter HiBit was fused to the C-terminus of endogenous MHC class I allele HLA-B*08:01 (HLA-B HiBit myoblasts). HiBit is an 11 amino acid fragment of NanoLuc luminescent reporter (Promega Corporation), and when complexed to the larger LgBit fragment, the reconstituted enzyme produces light in the presence of furimazine substrate (Schwinn et al., 2018). Briefly, HLA-B HiBit myoblasts were plated into 1536-well plates, treated with 4.0 ng/ml human IFN-beta and 650 inhibitory compounds identified from primary screening in a 12-point, 1:3 titration with a high final concentration of 46 uM. Compounds were pinned into duplicate plates, with one for HiBit confirmation and one for ATP content viability assay. After 24 hrs of treatment, cells were assayed by either Nano-Glo HiBiT Lytic Detection System (Promega) or CellTiter Glo (Promega), and luminescence measured by a ViewLux 1430 Ultra HTS (Perkin Elmer). References: Schwinn MK, Machleidt T, Zimmerman K, Eggers CT, Dixon AS, Hurst R, Hall MP, Encell LP, Binkowski BF, Wood K V. 2018. CRISPR-Mediated Tagging of Endogenous Proteins with a Luminescent Peptide. ACS Chem Biol 13:467-474. doi:10.1021/acschembio.7b00549
PROTOCOL TABLE (as described by Inglese et al., 2007) SEQUENCE No. (e.g., 1, 2, 3, etc.); […] (e.g., Cells, Incubation, Reagent, etc.); VALUE; DESCRIPTION 1a; Cells; 5 uL; Use a Multidrop Combi (Thermo Scientific) to seed 300 cells/well into 16 Greiner 1536 well white/solid bottom, high base, TC plates in 5 ul/well of iHSKM growth medium (GM) without dexamethasone into columns 1+2. Add metal lids with gas-exchange holes 1b; Cells; 5 uL; Use a Multidrop Combi (Thermo Scientific) to seed 300 cells/well into 16 Greiner 1536 well white/solid bottom, high base, TC plates in 5 ul/well of iHSKM GM without dexamethasone + 4 ng/ml IFN-b into columns 3 - 48. Add metal lids with gas-exchange holes 2; Incubate; 1 hr; Incubate at 37 C, 5% CO2, 95% RH 3; Compounds; 23 nl; Use Pin Tool (Wako) to transfer DMSO control, 92 uM final digitonin cytotoxic control, ruxolitinib IFN-b inhibitor control [High Concentration = 80 uM final, 16-pt, 1:2 in duplicate], and library compounds in DMSO. […]
Potency means the concentration at half of the fitted maximal effect.

SMILES | Potency
C[C@]12CCC(=O)C=C1CC[C@H]1[C@@H]3CC[C@](O)(C(=O)CO)[C@@]3(C)C[C@H](O)[C@@]12F | inactive
COc1cc(C=C2CCC/C(=C\c3ccc(O)c(OC)c3)C2=O)ccc1O | inactive
C[C@]12C=CC(=O)C=C1CC[C@@H]1[C@@H]2[C@@H](O)C[C@@]2(C)[C@H]1CC[C@]2(O)C(=O)CO | inactive
CC(=O)OCC(=O)[C@@]12N=C(C)O[C@@H]1C[C@H]1[C@@H]3CCC4=CC(=O)C=C[C@]4(C)[C@H]3[C@@H](O)C[C@@]12C | inactive
CC(=O)OCC(=O)[C@@]1(O)CC[C@H]2[C@@H]3CCC4=CC(=O)C=C[C@]4(C)[C@H]3[C@@H](O)C[C@@]21C | inactive
CC(=O)OCC(=O)[C@@]12OC(C)(C)O[C@@H]1C[C@H]1[C@@H]3C[C@H](F)C4=CC(=O)C=C[C@]4(C)[C@@]3(F)[C@@H](O)C[C@@]12C | inactive
C[C@H]1C[C@H]2[C@@H]3CCC4=CC(=O)C=C[C@]4(C)[C@@]3(Cl)[C@@H](O)C[C@]2(C)[C@@]1(O)C(=O)CO | inactive
C[C@]12C=CC(=O)C=C1[C@@H](F)C[C@@H]1[C@@H]2[C@@H](O)C[C@@]2(C)[C@H]1CC[C@]2(O)C(=O)CO | inactive
CCCC(=O)O[C@]1(C(=O)CO)CC[C@H]2[C@@H]3CCC4=CC(=O)CC[C@]4(C)[C@H]3[C@@H](O)C[C@@]21C | inactive
COc1cccc2c1C(=O)c1c(O)c3c(c(O)c1C2=O)C[C@@](O)(C(C)=O)C[C@@H]3O[C@H]1C[C@H](N)[C@H](O)[C@H](C)O1 | 0.442 µM (active)
CCCCC(CC)CN=C(N)NC(N)=NCCCCCCN=C(N)NC(N)=NCC(CC)CCCC (centres undefined) | 22.2 µM [Viability] (active)
CC(C)n1nc(-c2cc3cc(O)ccc3[nH]2)c2c(N)ncnc21 | 3.52 µM (active)
CCCCC(=O)O[C@]1(C(=O)CO)CC[C@H]2[C@@H]3CCC4=CC(=O)CC[C@]4(C)[C@H]3[C@@H](O)C[C@@]21C | inactive
CC(=O)OCC(=O)[C@@]1(OC(C)=O)[C@@H](C)C[C@H]2[C@@H]3C[C@H](F)C4=CC(=O)C=C[C@]4(C)[C@@]3(F)[C@@H](O)C[C@@]21C | inactive
